Compound activity from PubChem.
Hits are enriched below; roughly 2.8% of the tested compounds scored in any of these assays.
KKLEB cytotox = cytotoxicity in KKLEB CF airway cells, primary screen, cytotoxicity control for CF NF-kB inhibitor project, cell-based, uHTS, fluorescence assay plates | KKLEB CF airway cells viability, ATPlite luminescence, overnight; stronger effect = lower value; cells stimulated with P. aeruginosa culture filtrate | activity change (cytotoxicity), % at 5 µM | 360,000 compounds, 0.36% hits;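 active = corrected activity change at or below -50% at 5 µM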
MITF TRPM1 inh = inhibitors of MITF-dependent TRPM1 promoter reporter, primary screen, cell-based, SK-MEL-5, single point, luciferase; SK-MEL-5 TRPM1 promoter luciferase, 24 h; inhibition, % at 12.5 µM; 330,000 compounds, 0.83% hits; AID 488899, 2010;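 active = mean inhibition across replicates of 60% or more, whatever share of single replicates reaches that level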
HIF-2a block = HIF-2a reporter inhibitors, primary screen, luminescence, 786-0 RCC cells; inhibition, % at 18.8 µM; 360,000 compounds, 0.72% hits; 786-0 RCC cells HIF-2a reporter, luciferase luminescence, overnight; AID 624352, 2012;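 active = inhibition of the luminescence signal of 40% or more relative to plate controls, in a single-dose primary screen at 18.75 µM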
Peg3 promoter = Peg3 promoter-driven luciferase inhibitors, primary screen, cell-based, HeLa, luciferase luminescence; HeLa PEG-Prom luciferase reporter, overnight; inhibition, % at 20 µM; 360,000 compounds, 1.7% hits; AID 588405, 2011;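 active = inhibition of at least 50% at 20 µM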
CF NFkB inh = inhibitors of PAF-induced NF-kB signaling, primary screen, cell-based, GFP fluorescence, uHTS. inhibition, % at 5 µM. KKLEB NF-kB-GFP reporter, GFP fluorescence overnight. 360,000 compounds, 0.86% hits;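 active = at least 50% inhibition at 5 µM, scaled per plate between neutral and stimulator controls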;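 note: PAF is a Pseudomonas aeruginosa culture filtrate used as stimulus; plate controls were PAF-stimulated DMSO wells for no effect and unstimulated DMSO wells for full effect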
Shn3 inh set2 = reduction of Shn3 3'UTR firefly luciferase signal, primary screen, Schnurri-3 inhibitor project, cell-based, Clone20 osteoblasts, set 2 | inhibition, % at 12.5 µM | 360,000 compounds, 0.52% hits | Clone20 osteoblast Shn3 3'UTR firefly luciferase, 24 h;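 active = mean inhibition of at least 75% with every replicate also reaching 75%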;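 note: 0% = median of neutral control wells and 100% = pilot-screen positive control compound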
Starred values were filed as active, the others as inactive; . = no result given.

SMILES	KKLEB cytotox	MITF TRPM1 inh	HIF-2a block	Peg3 promoter	CF NFkB inh	Shn3 inh set2
Cc1ccc(-n2ncc3c2CC(C)(C)CC3NC(=O)CCN2CCCO2)cc1 (configuration not stated)	11	-4	7	50*	-19	3
CCOC(=O)c1c(C)c(C(=O)Nc2cc(OC)ccc2OC)c(C)n1CC	-15	10	-57	57*	13	24
CC(Nc1ccccc1CO)C(=O)Nc1cccc(Cl)c1Cl (configuration not stated)	-9	15	35	52*	20	3
CC(C)N1CCc2c(sc(NC(=O)c3ccc(S(=O)(=O)N4CCc5ccccc54)cc3)c2C(N)=O)C1	-1	3	8	98*	-53	18
CCCCN1C(=O)C(=O)N(CC(=O)Nc2cc(Cl)ccc2OC)C1=O	10	9	10	-1	-25	8
O=C(Cc1ccc(Cl)cc1)Nc1ccc(N2CCN(C(=O)c3ccco3)CC2)cc1	10	5	19	12	-12	90*
COC(=O)C[C@H]1C=C[C@H](NC(=O)Nc2ccccc2OC)[C@@H](CO)O1	.	.	8	.	.	.
CCC(=O)[C@@]1(C)[C@H](C)C[C@H]2[C@@H]3CCC4=CC(=O)C=C[C@]4(C)[C@H]3[C@@H](O)C[C@@]21C	39	-7	22	9	72*	41
Cc1sc2nc(C(C)C)nc(SCC(=O)N3c4ccccc4CC3C)c2c1C (configuration not stated)	-20	-2	20	11	8	5
CCn1c(O)c(/C=N/N=C/c2ccccc2)c2ccc(C3=NNC(=O)CC3)cc21	6	2	14	50*	-10	-9
NC(Cc1ccc(C(F)(F)F)cc1)c1csc(Nc2ncccn2)n1 (configuration not stated)	-15	.	-1	8	10	25
CN(CCC#N)c1ccc(/C=C(\C#N)c2ccccn2)cc1	-52*	1	-39	-46	-19	-15
CN1C2CCC1/C(=C\c1ccccc1)C(=O)/C2=C\c1ccccc1	9	35	89*	73*	-70	52
O=C(CN1CC(c2ccccc2)CC1=O)N/N=C/c1cc(Br)ccc1O (configuration not stated)	-6	10	27	46	28	88*
CCn1c2ccccc2c2cc(/C=N/NC(=O)c3ccncc3)ccc21	-24	4	11	62*	-10	14
O=C(/C=C/c1ccc(Br)cc1)c1ccco1	-9	-6	-51	90*	27	17
CCOCCCNC(=O)Cn1nc(Cc2ccncc2)c2ccccc2c1=O	4	-5	21	20	-5	-9
COc1cc(NC(=O)Nc2nc(C(N)Cc3ccc(C(F)(F)F)cc3)cs2)cc(OC)c1OC (configuration not stated)	2	.	2	92*	-1	28
C=C1c2nc3ccccc3n2C=C(c2ccc(C)cc2)N1c1ccccc1	8	-1	-53	-10	-14	-12
COC(=O)c1c(NC(=O)c2ccccc2)sc2c1CC(C)(C)NC2(C)C	-15	-3	-12	7	13	-4
CC(C)(C)C1=CC(=O)C(=O)C(C(C)(C)C)=C1	-13	.	42*	73*	40	-3
CCOc1ccc(CN2CCN(CCCc3ccccc3)CC2CCO)cc1 (configuration not stated)	3	2	11	7	6	7
C=C1CCC(O)C2(C)CCC3C(C)C(=O)OC3C12O (configuration not stated)	-11	0	13	1	18	-21
COc1ccc(/C=C/C(=O)OCC(=O)Nc2ccc3[nH]c(=O)[nH]c3c2)cc1OC	-3	8	6	-6	-19	5
COc1ccc(/C(C)=N/NC(=O)c2cc(C)[nH]n2)c(OC)c1	-5	-19	-18	-28	-2	-5
NC1=C(O)C(=O)C(c2ccccc2)O1 (configuration not stated)	2	-5	-1	-6	-6	20
